PubChem BioAssay AID449762 (Southern Research Specialized Biocontainment Screening …, 2010)
Out of some 330,000 compounds screened, about 1,900 (0.58%) were called active. About 4% were inconclusive and are not listed. Not all results are given here. Entries with a potency or affinity are not part of this list. A number with no mark means an inactive call. Rule as the data show it: inconclusive = inhibition above about 70% without an active follow-up result; inactive = below that.

assay: M. tuberculosis growth inhibition, HTS (AID 449762);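 also: bacterial growth assessed after seven days of incubation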; settings: M. tuberculosis H37Rv growth inhibition, 7H9 media; at 25 µM; hits give high values

Structure (SMILES) | inhibition [%]
COc1ccccc1NC(=O)Nc1ccc(F)c(F)c1 | 0.47
CCc1nnc(NS(=O)(=O)c2ccc(N/C=C/C(=O)c3ccc(OC)cc3)cc2)s1 | 4.48
CCc1nnc(NS(=O)(=O)c2ccc(N/C=C\C(=O)c3ccc4ccccc4c3)cc2)s1 | -6.64
Cn1c(=O)c2c(SCC(=O)Nc3nccs3)nc(C3CC3)nc2n(C)c1=O | -1.82
Cc1ccc(C2=NS(=O)(=O)N(C)C(C(=O)Nc3cc(C)n(CC(=O)N4CCCCC4)n3)=C2)cc1 | -4.07
Cc1cccc(N=C2C(=O)Nc3c(Cl)cccc32)c1 | 6.57
Cc1ccc(NC(=O)CSc2nc3ccccc3c3nc(CCn4cncc4C)nn23)c(C)c1 | 9.55
Cc1ccccc1NC(=O)CSc1nc2ccccc2c2nc(CCn3cncc3C)nn12 | 6.6
O=C(NCc1ccc2c(c1)OCO2)c1ccc(C2SCC(=O)N2Cc2ccco2)cc1 (stereo not drawn) | -7.71
COc1ccc(C(=O)NCc2ccc3c(c2)OCO3)cc1 | -0.3
COc1cc2c(cc1NC(=O)CN1CCN(S(=O)(=O)c3ccc(C)cc3)CC1)oc1ccccc12 | -6.72
O=c1c2c(nc3nc(NCc4ccccc4Cl)[nH]n13)CCC2 | 21.9
O=c1c2c(nc3nc(NCc4cccc(Cl)c4)[nH]n13)CCC2 | 19.9
Cc1nc2nc3c(c(=O)n2[nH]1)CCC3 | -2.58
Cc1nc2nc3c(c(=O)n2[nH]1)CCCC3 | -1.58
COc1ccc(NC(=O)C2CCN(c3cc(-c4ccccc4)nc4ncnn34)CC2)cc1OC | -9.41
CCOc1ncccc1C(=O)Nc1cccc(-c2nc3cccnc3s2)c1 | 2.6
CCn1c(=O)n(CC)c2cc(S(=O)(=O)Nc3c(C)cccc3C)ccc21 | -0.18
O=C1/C(=C/c2ccncc2)CCc2ccccc21 | 20.6
O=C1/C(=C\c2cccnc2)CCc2ccccc21 | 53.9
COc1ccc(CNC(=O)C2CCN(C(=O)c3csc(Nc4ccc(C)cc4)n3)CC2)cc1 | 9.09
CC(CN1CCCCC1)OC(=O)/C=C/c1ccccc1 (stereo not drawn) | 4.22
CCCc1nc2c(=O)[nH]c3ccccc3c2o1 | -2.82
CCCCc1nc2c(=O)[nH]c3ccccc3c2o1 | -3.26

Structure (SMILES) | inhibition [%]
CC(C)N1CCc2c(sc(NC(=O)CCc3ccccc3)c2C(N)=O)C1 | 2.58
c1cncc(CNc2ncnc3ccc(-c4ccc5c(c4)OCCO5)cc23)c1 | 6.78
Cc1cccc(CNc2ncnc3ccc(-c4ccc5c(c4)OCO5)cc23)c1 | 4.98
O=C(CN1C(=O)NC(c2ccccc2)(c2ccccc2)C1=O)N1CCCCC1 | 3.83
O=C1[C@H]2[C@@H](c3ccc(F)cc3)N3C(=O)N(c4ccccc4)C(=O)[C@@]3(Cc3ccccc3)[C@H]2C(=O)N1C1CCCCC1 | -4.71
CC1(C)CC1C(=O)Nc1ccc([N+](=O)[O-])cc1Br (stereo not drawn) | -1.2
Cc1cccc(C2(c3cccc(C)c3)CC2C(=O)Nc2ccc([N+](=O)[O-])cc2O)c1 (stereo not drawn) | 8.65
CCC(=O)NC(=S)Nc1ccc(OC)cc1OC | 2.55
Cc1nc(SCC(=O)NCC2CCCO2)c2c3c(sc2n1)CCC3 (stereo not drawn) | -2.08
Cc1nc(SCC(=O)NCC2CCCO2)c2c(C)c(C)sc2n1 (stereo not drawn) | -15.3
O=C(CSc1nc2scc(-c3ccccc3)c2c(=O)[nH]1)NCCc1ccccc1 | -20.7
O=c1[nH]c(=O)n(C2CCCO2)cc1Br (stereo not drawn) | 1.51
O=c1[nH]c(=O)n([C@H]2C[C@H](O)[C@@H](CO)O2)cc1F | 34.4
COc1ccc(O)c(CN2CCCC(N3CCN(c4ccccc4OC)CC3)C2)c1 (stereo not drawn) | 4.68
O=C(CCNC(=O)c1ccccc1Cl)Nc1nccs1 | -4
COc1ccc(N(CC(=O)NCCc2ccccc2)C(=O)c2csnn2)cc1OC | -2.24
COc1ccc(C2CC2/C(C)=N/OC(=O)C2CC2)cc1 (stereo not drawn) | 68.7
COc1ccc(C2CC2C(C)=O)cc1 (stereo not drawn) | -4.29
CC(C)(C)OC(=O)N1CCC(CC2CC(c3ccncc3)=NO2)(C(=O)O)CC1 (stereo not drawn) | -6.97
O=c1c2ccccc2nnn1CSc1ccc2ccccc2n1 | -1.57
CSc1ccc(S(=O)(=O)NCC(=O)OCC(=O)N2CCCCC2C)cc1[N+](=O)[O-] (stereo not drawn) | -8.12
COc1ccc(-c2nsc3c(N4CCCC4)ncnc23)cc1 | 5.98
COc1ccc(-c2nsc3c(N4CCCCC4)ncnc23)cc1 | -0.13
Cc1ccc(CNC(=O)Cn2cccc2C(=O)c2ccccc2C)cc1 | -0.89

Structure (SMILES) | inhibition [%]
CCN(CC)S(=O)(=O)c1cccc(C(=O)N/N=C/c2ccccn2)c1 | -3.65
O=C(Nc1ccc(Br)cc1Cl)c1ccc(OCC2CCCO2)cc1 (stereo not drawn) | 3.35
CCOC(=O)C1(Cc2cccc(Cl)c2)CCCN(C(=O)c2cnn(CC)c2)C1 (stereo not drawn) | -5.14
CCOc1ccc(C(=O)Nc2ccc3c(c2)OCCO3)cc1 | 9.28
CCOc1ccc(NC(=O)COC(=O)c2ccc3c(c2)OCCO3)cc1 | 9.4
Cc1c(/C=N\NC(=O)c2c[nH]c3ccccc23)cnn1C | 6.8
COc1ccccc1NC(=S)N1CCN(C(=O)C2CCCO2)CC1 (stereo not drawn) | 4.95
COC(=O)c1c(NC(=O)CC2SC(N)=NC2=O)sc2c1CCC(C)C2 (stereo not drawn) | -3.66
COC(=O)c1c(NC(=O)CC2SC(N)=NC2=O)sc2c1CCCC2 (stereo not drawn) | -10.2
COc1ccc(C(=O)c2c(-c3ccc(OC)cc3)oc3ccc(-c4ccc(OC)nc4)cc23)cc1 | 64.6
CCCC12CN3CC(CCC)(CN(C1)C3c1ccco1)C2=O (stereo not drawn) | -6.51
CCCC12CN3CC(C)(CN(C1)C3c1ccco1)C2=O (stereo not drawn) | -1.36
CN(C)CCN(Cc1ccco1)C(=O)c1oc2ccccc2c1NC(=O)COc1ccccc1 | 13.6
Cc1ccccc1C(=O)Nc1c(C(=O)N(CCN(C)C)Cc2ccco2)oc2ccccc12 | 13.6
CN(C(=O)CSc1nnc(-c2ccncc2)n1-c1ccccc1)C1CCS(=O)(=O)C1 (stereo not drawn) | -8.96
O=C(NC1CCCCCC1)c1cccc(COCC(F)(F)F)c1 | -0.72
C/C(=N\NC(=S)NCc1ccccc1)c1ccccc1F | -2.93
C/C(=N\NC(=S)NCCc1ccccc1)c1ccc(O)cc1O | 3.81
Cc1noc(C)c1S(=O)(=O)Nc1ccc(C(=O)N2CCC(C)CC2)cc1 | 8.59
Cc1ccc(N2CC(C(=O)N3CCC(C(=O)Nc4nnc(C(C)(C)C)s4)CC3)CC2=O)cc1 (stereo not drawn) | 4.69
OCC1(Cc2ccc(Cl)cc2)CCN(CCCc2ccccc2)CC1 | 39.2
COc1cnc(-c2ccccc2)nc1Oc1ccc(Cl)cc1C | 3.24
COc1cnc(-c2ccccn2)nc1Oc1ccc(Cl)cc1 | 2.17
Cc1cc(C)cc(OCC(=O)N2Cc3ccccc3CC2C(=O)O)c1 (stereo not drawn) | 10.5

Structure (SMILES) | inhibition [%]
CC(CC(=O)Nc1ccc(-c2ccno2)cc1)n1cccn1 (stereo not drawn) | 21.4
Cc1ccc(CNC(=O)COC(=O)c2cc(=O)[nH]c3ccccc23)cc1 | 6.93
N#Cc1ccccc1/C=N/Nc1nc(-c2ccccc2)c2cc(Cl)ccc2n1 | -2.26
N#Cc1ccccc1/C=N/Nc1nc(-c2ccccc2)c2cc(Br)ccc2n1 | 6.43
COCCNC(=S)Nc1ccc2nc(N3CCOCC3)cc(C)c2c1 | -5.25
O=C(COC(=O)CNC(=O)c1ccc(Cl)c([N+](=O)[O-])c1)NCC1CCCO1 (stereo not drawn) | -15.8
Cc1nn2c(N3CCCC3)cc(C(C)C)nc2c1-c1ccccc1 | 2.45
Cc1cc(NCCC(C)C)n2nc(C)c(-c3ccccc3)c2n1 | 67.4
CCS(=O)(=O)Nc1ccc(C2=NN(C(=O)c3ccco3)C(c3cccc(F)c3)C2)cc1 (stereo not drawn) | 23.2
Cn1nc(C(F)(F)F)c2cc(NC(=O)OCc3ccc(F)cc3)sc21 | 10.2
COc1ccc(COC(=O)Nc2cc3c(C(F)(F)F)nn(C)c3s2)cc1 | -0.32
CC1CCC(NC(=O)c2ccc(NS(=O)(=O)c3ccc4[nH]c(=O)[nH]c4c3)cc2)CC1 (stereo not drawn) | -6.1
CC1(c2nnc(-c3ccccc3)o2)CC(c2ccc([N+](=O)[O-])cc2)=NO1 (stereo not drawn) | -0.65
COC(=O)c1ccc(NC(=O)c2ccc[n+]([O-])c2)cc1 | -4.13
c1ccc2nc3c(nc2c1)OCC1CCCCN31 (stereo not drawn) | 3.14
CC1(C(=O)N(CC(=O)NC2CCCC2)Cc2ccc(Cl)cc2)CC(=O)N=C2C=CC=CN21 (stereo not drawn) | -2.69
Cc1ccccc1NC(=O)NC(N)=O | -2.65
CCN(CC)CCOC(=O)c1ccc(N/C=C(/C#N)c2nc(-c3cc4ccccc4oc3=O)cs2)cc1 | 9.42
Cc1ccc(-c2csc(/C(C#N)=C/Nc3ccc4c(c3)OCCO4)n2)cc1 | 7
Cc1cc(CN(C)C(=O)c2ccc3nc(Cc4ccccc4F)oc3c2)n[nH]1 | -6.04
Cc1cccc(C(=O)OCC(=O)N(C)CC(=O)Nc2ccc(Cl)c(C(F)(F)F)c2)c1 | 1.53
